# Experimental data taken from PubChem BioAssay.
# The source made the active and inactive calls.
# Legend:
# [1] = binders of probe aFSTL3 on microarray, primary screen, stem cell growth factor project, biochemical, small-molecule microarray, fluorescence 635/667 (AID 1064); settings: higher = more signal;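 further: measures binding of the biotinylated anti-FSTL3 antibody to printed compounds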
# [2] = binders from COS7 lysate, DM2A8 probe, primary screen, torsin A project, cell lysate, small-molecule microarray, fluorescence 635/667 (AID 1065); settings: higher = more signal, COS7 lysate expressing mutant human TOR1A
# [3] = binders of probe aFGF2 on microarray, primary screen, stem cell growth factor project, biochemical, small-molecule microarray, fluorescence 635/667 (AID 1067); settings: higher = more signal;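 further: measures binding of biotinylated aFGF2 protein to printed compounds on slides; z-score merges feature fluorescence and signal-to-noise across triplicate slides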
# [4] = binders of probe aFGF10 on microarray, primary screen, stem cell growth factor project, biochemical, small-molecule microarray, fluorescence 635/667 (AID 1071); settings: higher = more signal;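 further: score merges 667 nm spot intensity and signal to noise from triplicate slides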
# [5] = molecular target: Neurogenic locus notch homolog protein 2 (Homo sapiens) (UniProt Q04721); test: Notch2 binders on small-molecule microarrays, primary screen, biochemical, small-molecule microarray, 635 nm fluorescence, stem cell growth factors (AID 1073); settings: Notch2 binding, higher = more signal
# Sequence of Neurogenic locus notch homolog protein 2 (Homo sapiens) (Q04721 whole entry, looked up, canonical isoform): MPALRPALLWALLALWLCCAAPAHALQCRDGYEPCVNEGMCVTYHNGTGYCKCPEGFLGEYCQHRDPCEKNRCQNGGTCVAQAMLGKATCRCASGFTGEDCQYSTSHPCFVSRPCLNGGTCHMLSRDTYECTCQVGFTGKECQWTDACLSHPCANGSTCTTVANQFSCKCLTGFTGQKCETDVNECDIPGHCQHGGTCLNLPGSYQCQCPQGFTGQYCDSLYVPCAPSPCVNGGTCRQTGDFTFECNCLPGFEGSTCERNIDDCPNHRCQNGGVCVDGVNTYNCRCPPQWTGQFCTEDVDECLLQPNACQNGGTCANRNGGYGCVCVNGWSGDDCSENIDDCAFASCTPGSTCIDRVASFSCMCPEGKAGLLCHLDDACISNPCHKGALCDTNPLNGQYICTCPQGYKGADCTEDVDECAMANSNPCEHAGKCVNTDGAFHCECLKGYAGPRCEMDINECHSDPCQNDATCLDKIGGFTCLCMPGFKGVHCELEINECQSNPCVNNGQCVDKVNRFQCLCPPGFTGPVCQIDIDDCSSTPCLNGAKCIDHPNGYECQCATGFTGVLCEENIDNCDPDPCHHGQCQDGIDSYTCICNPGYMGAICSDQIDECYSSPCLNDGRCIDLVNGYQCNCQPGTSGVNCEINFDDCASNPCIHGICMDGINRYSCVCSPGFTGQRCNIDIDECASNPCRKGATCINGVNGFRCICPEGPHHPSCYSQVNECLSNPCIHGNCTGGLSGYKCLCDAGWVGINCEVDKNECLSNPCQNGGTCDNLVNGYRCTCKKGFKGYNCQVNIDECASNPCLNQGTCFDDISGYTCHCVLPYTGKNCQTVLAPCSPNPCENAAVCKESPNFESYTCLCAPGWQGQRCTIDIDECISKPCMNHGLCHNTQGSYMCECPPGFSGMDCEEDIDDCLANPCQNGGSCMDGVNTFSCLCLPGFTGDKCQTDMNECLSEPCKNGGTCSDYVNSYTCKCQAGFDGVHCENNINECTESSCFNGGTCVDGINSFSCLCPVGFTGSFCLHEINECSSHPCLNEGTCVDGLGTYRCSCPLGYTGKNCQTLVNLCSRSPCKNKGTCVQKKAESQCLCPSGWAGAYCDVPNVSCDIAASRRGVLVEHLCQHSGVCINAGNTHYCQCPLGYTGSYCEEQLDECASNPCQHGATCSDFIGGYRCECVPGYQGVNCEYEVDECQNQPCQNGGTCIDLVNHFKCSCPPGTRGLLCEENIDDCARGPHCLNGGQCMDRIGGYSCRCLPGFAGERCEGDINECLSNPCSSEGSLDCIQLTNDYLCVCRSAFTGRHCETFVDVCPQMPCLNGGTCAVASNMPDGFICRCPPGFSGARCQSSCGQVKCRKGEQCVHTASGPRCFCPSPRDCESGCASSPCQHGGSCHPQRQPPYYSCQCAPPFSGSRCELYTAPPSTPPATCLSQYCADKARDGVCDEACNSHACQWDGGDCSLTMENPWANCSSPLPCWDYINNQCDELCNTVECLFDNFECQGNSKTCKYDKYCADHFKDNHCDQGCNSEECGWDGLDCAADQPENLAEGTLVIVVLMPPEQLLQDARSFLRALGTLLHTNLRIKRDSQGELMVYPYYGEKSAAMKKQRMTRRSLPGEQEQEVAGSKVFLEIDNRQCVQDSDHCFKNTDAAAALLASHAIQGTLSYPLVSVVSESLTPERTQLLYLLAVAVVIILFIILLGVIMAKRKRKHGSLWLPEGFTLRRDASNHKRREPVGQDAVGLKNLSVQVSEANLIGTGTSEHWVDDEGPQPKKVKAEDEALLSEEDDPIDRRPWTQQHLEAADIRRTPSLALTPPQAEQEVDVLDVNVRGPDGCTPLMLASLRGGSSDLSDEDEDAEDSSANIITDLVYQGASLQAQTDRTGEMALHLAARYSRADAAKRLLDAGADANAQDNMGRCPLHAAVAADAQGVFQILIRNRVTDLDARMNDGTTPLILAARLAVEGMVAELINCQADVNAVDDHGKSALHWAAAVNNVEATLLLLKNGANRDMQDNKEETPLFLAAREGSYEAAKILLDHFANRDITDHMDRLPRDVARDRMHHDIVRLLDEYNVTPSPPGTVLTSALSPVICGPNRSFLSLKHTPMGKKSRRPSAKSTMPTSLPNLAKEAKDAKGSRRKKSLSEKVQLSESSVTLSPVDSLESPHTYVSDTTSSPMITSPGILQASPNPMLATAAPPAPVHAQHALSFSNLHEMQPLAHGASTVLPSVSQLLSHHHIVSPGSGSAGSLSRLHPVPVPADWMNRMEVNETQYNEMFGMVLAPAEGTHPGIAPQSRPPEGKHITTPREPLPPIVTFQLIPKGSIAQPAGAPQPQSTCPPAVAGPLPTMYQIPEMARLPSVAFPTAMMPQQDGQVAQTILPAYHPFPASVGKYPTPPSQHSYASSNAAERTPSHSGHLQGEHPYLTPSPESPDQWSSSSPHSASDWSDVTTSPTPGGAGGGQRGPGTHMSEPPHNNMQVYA
# [6] = molecular target: Pro-neuregulin-1, membrane-bound isoform (Homo sapiens) (UniProt Q02297); test: NRG1 binders on small-molecule microarrays, primary screen, psychiatric disease protein project, biochemical, small-molecule microarray, fluorescence 635/667 (AID 1075); settings: NRG1 binding, 635 nm fluorescence, higher = more signal;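 further: score combines 667 nm spot fluorescence with signal to noise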
# Sequence of Pro-neuregulin-1, membrane-bound isoform (Homo sapiens) (Q02297 whole entry, looked up, the tested form may be a part, canonical isoform): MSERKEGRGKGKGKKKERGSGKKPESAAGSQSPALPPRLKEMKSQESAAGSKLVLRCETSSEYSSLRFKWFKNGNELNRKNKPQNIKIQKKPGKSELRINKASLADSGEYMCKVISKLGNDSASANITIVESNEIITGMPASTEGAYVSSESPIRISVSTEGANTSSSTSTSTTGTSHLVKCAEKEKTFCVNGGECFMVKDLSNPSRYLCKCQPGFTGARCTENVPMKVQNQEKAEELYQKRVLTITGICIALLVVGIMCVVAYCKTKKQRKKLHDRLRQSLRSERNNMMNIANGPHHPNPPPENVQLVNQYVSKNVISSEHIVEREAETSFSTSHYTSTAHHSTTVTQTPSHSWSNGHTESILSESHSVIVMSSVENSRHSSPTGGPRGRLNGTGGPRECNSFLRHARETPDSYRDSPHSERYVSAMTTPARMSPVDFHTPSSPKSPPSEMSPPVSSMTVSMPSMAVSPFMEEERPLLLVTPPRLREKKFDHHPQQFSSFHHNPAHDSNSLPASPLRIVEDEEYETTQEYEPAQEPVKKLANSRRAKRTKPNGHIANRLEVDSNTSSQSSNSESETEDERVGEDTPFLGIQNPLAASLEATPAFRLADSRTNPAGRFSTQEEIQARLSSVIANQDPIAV
# [7] = test system: Neuregulin-1 EGF-like domain; test: binders of neuregulin-1 EGF-like domain, primary screen, biochemical, small-molecule microarray, 635 nm fluorescence (AID 1081); settings: small-molecule microarray binding, higher = more signal;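 further: binding of the protein to compounds printed on small-molecule microarray slides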
# [8] = FRG1 promoter luciferase signal modulators, primary screen, FRG1 inhibition for FSHD, cell-based, C2C12 myotubes, firefly/Renilla luciferase, luminescence (AID 1084); settings: higher = more signal, called active from +8 up or from −8 down
# [9] = binders of probe aFST on microarray, primary screen, stem cell growth factor project, biochemical, small-molecule microarray, fluorescence 635/667 (AID 1086); settings: higher = more signal;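 further: score merges 667 nm fluorescence with signal-to-noise of each printed compound spot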
# [10] = binders of probe aHhip on microarray, primary screen, stem cell growth factor project, biochemical, small-molecule microarray, fluorescence 635/667 (AID 1087); settings: higher = more signal;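 further: score merges spot fluorescence at 667nm with spot signal to noise ratio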
# [11] = test system: PRMT1 (protein arginine N-methyltransferase 1); test: PRMT1 binders on small-molecule microarrays, primary screen, biochemical, small-molecule microarray, 635 nm fluorescence (AID 1088); settings: small-molecule microarray binding, higher = more signal;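 further: binding of Prmt1 protein to compounds spotted on small-molecule microarray slides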
# [12] = yeast growth modulation, basal conditions, primary screen, YJM789 clinical isolate, OD600, 24 h (AID 1089);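 further: growth of clinical yeast isolate S. cerevisiae YJM 789 seeded 1000 cells per well; test concentration not given here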; settings: S. cerevisiae YJM789 growth, higher = more signal, called active from +8 up or from −8 down
# [13] = fission yeast growth modulation, primary screen, strain 972, OD600, 24 h, no modulator (AID 1090);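 further: basal condition with compound alone and no growth modifier present; test concentration not given here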; settings: S. pombe 972 growth, higher = more signal, called active from +8 up or from −8 down
# [14] = S. cerevisiae growth modulation with rapamycin, primary screen, strain BY4716, OD600, 96 h (AID 1091); settings: higher = more signal, called active from +8 up or from −8 down; further: test concentration not given here
# [15] = molecular target: Torsin-1A-interacting protein 2 (Homo sapiens) (UniProt Q8NFQ8); test: LULL1 binders on small-molecule microarray, primary screen, cell lysate, human LULL1 lysate, 635/667 nm fluorescence (AID 1092); settings: hLULL1 lysate binding, 635 nm fluorescence, higher = more signal;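 further: probe is lysate of COS7 cells overexpressing human LULL1; score merges per-feature 667 nm fluorescence with signal-to-noise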
# Sequence of Torsin-1A-interacting protein 2 (Homo sapiens) (Q8NFQ8 whole entry, looked up): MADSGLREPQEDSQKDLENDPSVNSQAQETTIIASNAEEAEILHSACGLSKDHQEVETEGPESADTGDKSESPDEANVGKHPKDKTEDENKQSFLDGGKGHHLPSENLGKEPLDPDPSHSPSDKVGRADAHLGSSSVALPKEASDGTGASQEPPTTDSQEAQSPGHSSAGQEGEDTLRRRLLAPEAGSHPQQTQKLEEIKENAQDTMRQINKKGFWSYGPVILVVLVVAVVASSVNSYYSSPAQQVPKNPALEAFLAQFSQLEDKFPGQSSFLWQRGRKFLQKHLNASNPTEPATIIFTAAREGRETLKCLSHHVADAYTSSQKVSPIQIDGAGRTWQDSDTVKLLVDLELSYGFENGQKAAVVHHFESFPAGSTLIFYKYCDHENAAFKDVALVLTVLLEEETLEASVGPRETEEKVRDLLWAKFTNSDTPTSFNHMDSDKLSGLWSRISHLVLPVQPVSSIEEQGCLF
# [16] = E. coli growth modulation, two-sided OD650, primary screen, E. coli filamentation project, strain DRC41, 24 h (AID 1093); settings: OD650, 24 h, higher = more signal, called active from +8 up or from −8 down;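 further: MC1000 strain lacking acrAB efflux and sulA so SOS filamentation is blocked; test concentration not given here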
# [17] = small-molecule microarray binders of probe aLefty2, primary screen, biochemical, biotinylated probe, 635/667 nm fluorescence (AID 1094); settings: higher = more signal;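 further: score merges spot fluorescence near 667 nm with spot signal-to-noise ratio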
# [18] = test system: Noggin (protein binding on small-molecule microarray); test: Noggin binders on small-molecule microarray, primary screen, biochemical, 635/667 nm fluorescence (AID 1095); settings: 635 nm fluorescence, higher = more signal;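 further: score merges 667 nm feature fluorescence with signal to noise over triplicate slides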
# [19] = molecular target: Neurogenic locus notch homolog protein 3 (Homo sapiens) (UniProt Q9UM47); test: NOTCH3 binders on small-molecule microarray, primary screen, biochemical, 635/667 nm fluorescence (AID 1096); settings: NOTCH3 binding, 635 nm fluorescence, higher = more signal
# [20] = small-molecule microarray binders of probe aEGFR, primary screen, biochemical, biotinylated probe, 635/667 nm fluorescence (AID 1097); settings: higher = more signal;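 further: probe is a biotinylated anti-EGFR antibody binding compounds printed on slides; score combines fluorescence near 667 nm and signal to noise of each spot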
SMILES,composite z-score [1],composite z-score [2],composite z-score [3],composite z-score [4],composite z-score [5],composite z-score [6],composite z-score [7],z-score [8],composite z-score [9],composite z-score [10],composite z-score [11],z-score [12],z-score [13],z-score [14],composite z-score [15],z-score [16],composite z-score [17],composite z-score [18],composite z-score [19],composite z-score [20]
CO[C@@H]1COC(=O)[C@H](CCSC)NC(=O)CC=C[C@@H](C)COC(=O)[C@H](C)NC(=O)CC=C[C@H]1C,-0.605,1.03,-0.129,0.347,0.115,-0.343,0.871,-0.0159 (inactive),0.457,0.408,1.39,0.153 (inactive),-0.266 (inactive),0.291 (inactive),-0.0068,1.01 (inactive),-0.247,0.783,0.989,-0.201
CC(CCN1CCCCc2nc(C)c(C)cc21)=NOC[C@@H](C)[C@H](OCc1ccccc1)C(C)C,-0.443,-0.548,-0.29,-0.776,-1.38,-0.559,-0.545,-0.688 (inactive),-2.12,-0.0423,-0.262,-2.75 (inactive),-5.66 (inactive),-0.677 (inactive),-0.569,-1.42 (inactive),-0.467,-1.02,-1.53,-0.551
Cc1ccc(S(=O)(=O)OC[C@H]2CN3[C@H](c4ccc(Br)cc4)[C@@H](C)CC[C@H]3C(=O)O2)cc1,-0.307,0.0709,-0.106,0.255,0.0993,0.0865,1.01,-0.636 (inactive),-0.164,-0.191,1.23,-0.855 (inactive),-17.8 (active),-3.38 (inactive),1.3,2.18 (inactive),-0.259,1.24,0.323,-0.136
CON=C(C)CCC(=O)OC[C@H]1O[C@H](c2ccccc2)C=C[C@@H]1Oc1ccc(OC)cc1,-0.0269,0.0837,-0.0504,0.111,-0.272,-0.351,-0.0622,1.89 (inactive),0.308,-0.131,0.0846,1.34 (inactive),-0.241 (inactive),1.4 (inactive),-0.225,0.403 (inactive),-0.176,0.411,-0.0061,-0.0783
CCOC(=O)NN=C1C[C@@H](O)[C@@H](O)[C@@H]2[C@@H]3C(=O)N(c4cccc(Oc5ccccc5)c4)C(=O)[C@@H]3CC[C@H]12,-0.441,0.192,-0.187,0.221,0.615,0.855,0.234,-0.0124 (inactive),0.0755,-0.0645,0.626,-1.57 (inactive),-0.216 (inactive),-0.873 (inactive),0.0068,-0.998 (inactive),-0.175,0.311,0.589,-0.0371
O=C1C[C@@H](O)[C@@H](O)[C@@H]2[C@@H]3C(=O)N(C[C@@H]4CCCO4)C(=O)[C@@H]3CC[C@@H]12,-0.58,0.203,-0.0329,0.58,0.686,0.123,0.459,-1.13 (inactive),0.817,0.21,0.282,-0.217 (inactive),-0.519 (inactive),-0.404 (inactive),1.17,0.48 (inactive),-0.0708,0.658,0.472,0.091
CCOC(=O)[C@H](Cc1ccccc1)NC(=O)CCC1CC(OC(=O)NCc2ccc3c(c2)OCO3)CC2(CCCC(COC(=O)NCCc3ccccc3OC)O2)O1 (stereo not given in full),-0.259,0.058,-0.147,0.471,1.26,1.04,1.1,1.04 (inactive),0.569,0.141,1.49,0.163 (inactive),1.07 (inactive),1.52 (inactive),2.67,-0.324 (inactive),-0.112,0.679,1.08,0.0287
CC(C)CON=C1C[C@@H](O)[C@@H](O)[C@@H]2[C@@H]3C(=O)N(c4cccc(Oc5ccccc5)c4)C(=O)[C@@H]3CC[C@@H]12,-0.509,0.14,-0.13,0.206,0.336,0.61,1.1,-1.18 (inactive),-0.129,0.0373,1.4,-1.57 (inactive),0.174 (inactive),-0.827 (inactive),1.86,-0.961 (inactive),-0.131,1.02,0.046,-0.109
CC(C)C[C@H](NC(=O)CCC1CC(OC(=O)NCc2cccc3ccccc23)CC2(CCCC(COC(=O)NCc3ccccc3)O2)O1)C(=O)NCC(c1ccccc1)c1ccccc1 (stereo not given in full),-0.572,0.139,-0.113,0.618,1.35,0.438,1.2,0.244 (inactive),0.289,0.238,1.56,-0.852 (inactive),0.333 (inactive),-0.576 (inactive),1.97,0.94 (inactive),-0.166,1.64,1.09,-0.0333
CCOC(=O)[C@H](Cc1ccccc1)NC(=O)CCC1CC(OC(=O)NCc2cccc3ccccc23)CC2(CCCC(COC(=O)NCc3ccccc3)O2)O1 (stereo not given in full),-0.356,0.0841,-0.21,0.159,0.118,0.477,0.686,0.573 (inactive),0.0918,-0.303,1.04,-2.28 (inactive),-2.51 (inactive),-0.414 (inactive),0.728,-1.42 (inactive),-0.0931,0.547,0.955,-0.142
